Drawing on the antibiotic and cytotoxicity screens of Wong et al. (2023), this text covers cytotoxicity call for 68 compounds.

Screen size: about 39,000 compounds; about 3,300 (8.5%) were called active. For the sample, actives were picked, then their nearest neighbours and some compounds at random.

In the experiment the test system is HepG2. Put plainly: cytotoxicity call (relative viability < 0.9). The note with it: 10 µM.
Turning to `COc1ccc(S(=O)(=O)Nc2cccc3c2O[C@@H](CN(C)Cc2ccc(-c4ccccc4)cc2)[C@H](C)CN([C@H](C)CO)C3=O)cc1`, the cytotoxicity call is “inactive”.
`O=C(Cc1ccccn1)NCC[C@@H]1CC[C@@H](NC(=O)CN2CCOCC2)[C@@H](CO)O1`: the cytotoxicity call is “inactive”.
As for `C[C@H](CO)N1C[C@H](C)[C@H](CN(C)Cc2ccc3c(c2)OCO3)OCCCC[C@H](C)Oc2ccc(NC(=O)C3CCCCC3)cc2C1=O`, the cytotoxicity call is “inactive”.
The result for `C[C@H](CO)N1C[C@H](C)[C@H](CN(C)S(=O)(=O)c2cn(C)cn2)Oc2ncc(C#CCN(C)C)cc2C1=O` reads “inactive”.
The result for `C[C@@H]1CCCCO[C@@H](CN(C)Cc2ccc(C(F)(F)F)cc2)[C@H](C)CN([C@H](C)CO)C(=O)c2cc(N(C)C)ccc2O1` reads “inactive”.
In the case of `N[C@H]1CCCN(Cc2cccc(O)c2)C1`, the cytotoxicity call was “inactive”.
`COC1=C2C[C@H](C)C[C@H](OC)[C@@H](O)[C@H](C)/C=C(\C)[C@H](OC(N)=O)[C@H](OC)/C=C/C=C(\C)C(=O)NC(=CC1=O)C2=O`: the cytotoxicity call is “active”.
The result for `CO[C@@H]1[C@@H](O[C@@H]2O[C@H](C)[C@@H](O[C@H]3C[C@@](C)(O)[C@@H](OC(=O)CC(C)C)[C@H](C)O3)[C@H](N(C)C)[C@H]2O)[C@@H](CC=O)C[C@@H](C)[C@@H](O)/C=C/C=C/CC(C)OC(=O)C[C@H]1OC(C)=O` (stereo partly specified) reads “active”.
To `O=C(CN1CCOCC1)NCC[C@@H]1CC[C@@H](NC(=O)c2ccc3c(c2)OCO3)[C@H](CO)O1` belongs “inactive”; to `Cc1ccc(S(=O)(=O)Nc2ccc3c(c2)C(=O)N([C@@H](C)CO)C[C@H](C)[C@@H](CN(C)Cc2ccc(C(F)(F)F)cc2)O3)cc1`, “inactive”.
`C[C@H]1CCCCO[C@@H](CN(C)S(=O)(=O)c2ccc(F)cc2)[C@@H](C)CN([C@@H](C)CO)C(=O)c2cc(NC(=O)Nc3cccc4ccccc34)ccc2O1`: the cytotoxicity call was “inactive”.
As to `C[C@@H]1CN([C@@H](C)CO)C(=O)c2cc(NC(=O)NC3CCCCC3)ccc2O[C@@H](C)CCCCO[C@@H]1CN(C)Cc1ccc2c(c1)OCO2`, the cytotoxicity call is “inactive”.
As to `O=C(N[C@@H](c1ccccc1)c1ccc2ccccc2n1)C1CCN(Cc2ccc(Cl)c(Cl)c2)CC1`, the cytotoxicity call is “inactive”.
Turning to `CCCCC1C(=O)N(c2ccccc2)N(c2ccccc2)C1=O`, the cytotoxicity call is “inactive”.
To `C[C@H]1CN([C@@H](C)CO)S(=O)(=O)c2ccc(-c3cccnc3)cc2O[C@H]1CN(C)CC1CCOCC1` belongs “inactive”; to `CN(C)CC#Cc1ccc([C@@H]2[C@H]3CN(C(=O)c4cccnc4)CC(=O)N3[C@H]2CO)cc1`, “inactive”; to `O=C(CN1CCOCC1)NCC[C@H]1CC[C@@H](NC(=O)c2ccccc2F)[C@@H](CO)O1`, “inactive”.
To `C[C@@H]1CN([C@H](C)CO)C(=O)c2cccc(NS(C)(=O)=O)c2O[C@@H]1CN(C)Cc1ccc2c(c1)OCO2` belongs “inactive”; to `O=S1(=O)C[C@H](NC[C@H]2C[C@@H]3C=C[C@H]2C3)[C@@H](O)C1`, “inactive”; to `C#CC1(OC(C)=O)CCC2C3CCC4=CC(OC(C)=O)CCC4C3CCC21C` (stereo unspecified), “active”.
As to `O=C(C[C@H]1C[C@H]2c3cc(NC(=O)C4CCOCC4)ccc3O[C@H]2[C@@H](CO)O1)NCc1ccc2c(c1)OCO2`, the cytotoxicity call is “inactive”.
The result for `C[C@H]1CN([C@@H](C)CO)C(=O)c2cccc(NC(=O)C3CCCCC3)c2O[C@H]1CN(C)Cc1ccc(C(=O)Nc2ccccc2N)cc1` reads “active”; that for `O=c1ccc(=O)n(CCO)[nH]1`, “inactive”; that for `Cc1ccc(S(=O)(=O)Nc2ccc3c(c2)CC(=O)N([C@@H](C)CO)C[C@H](C)[C@@H](CN(C)S(=O)(=O)c2ccccc2)O3)cc1`, “inactive”.
On to `C[C@@H]1CN([C@H](C)CO)C(=O)Cc2cc(NC(=O)CCCCCC(=O)Nc3ccccc3N)ccc2O[C@H]1CN(C)CC1CCCCC1`, for which the cytotoxicity call was “inactive”.
The result for `CN1C(=S)N[C@@H]2CS(=O)(=O)C[C@@H]21` reads “inactive”.
The result for `C[C@H](CO)N1C[C@H](C)[C@@H](CN(C)Cc2ccc(C(=O)Nc3ccccc3N)cc2)Oc2ccc(NC(=O)CCC(F)(F)F)cc2CC1=O` reads “inactive”.
For `CC(C)CC#Cc1ccc2c(c1)O[C@@H](CN(C)CC1CCOCC1)[C@@H](C)CN([C@H](C)CO)S2(=O)=O`, the cytotoxicity call was “inactive”.
Consider `O=C(Oc1ccc(C2CCCCC2)cc1)c1cccs1`, for which the cytotoxicity call was “inactive”.
For `C[C@H]1CN([C@@H](C)CO)C(=O)c2cc(NC(=O)Nc3ccccc3)ccc2O[C@@H]1CN(C)Cc1ccc(C(F)(F)F)cc1`, the cytotoxicity call is “active”.
As to `C[C@H]1CN([C@@H](C)CO)C(=O)c2cccc(NC(=O)Nc3ccc(C(F)(F)F)cc3)c2O[C@H]1CN(C)C(=O)Nc1cccc2ccccc12`, the cytotoxicity call is “inactive”.
For `C[C@H](CO)N1C[C@H](C)[C@H](CN(C)Cc2ccc(Oc3ccccc3)cc2)Oc2ccc(NC(=O)Cc3ccccc3)cc2CC1=O`, the cytotoxicity call was “inactive”.
To `CC(C)NC(=O)Nc1ccc2c(c1)C(=O)N([C@H](C)CO)C[C@H](C)[C@@H](CN(C)Cc1ccc(Cl)c(Cl)c1)OCCCC[C@H](C)O2` belongs “inactive”; to `COc1ccc(NC(=O)N(C)C[C@@H]2Oc3ccc(NS(C)(=O)=O)cc3CC(=O)N([C@H](C)CO)C[C@@H]2C)cc1`, “inactive”; to `CCS(=O)(=O)N1CC[C@]2(CC1)CN([C@H](CO)c1[nH]c3cc(ccc3c12)OC)C(=O)c1ccc(cc1)F`, “inactive”.
For `COc1ccc2c3c([nH]c2c1)[C@@H](CO)N(Cc1ccccc1)C[C@]13CCN(CC1)C(=O)Nc1cccc(c1)F`, the cytotoxicity call is “inactive”.
Take `C[C@@H]1CN([C@H](C)CO)S(=O)(=O)c2ccc(C#Cc3cccc(F)c3)cc2O[C@H]1CN(C)S(=O)(=O)c1cn(C)cn1`: the cytotoxicity call was “inactive”.
To `C[C@H]1CN([C@@H](C)CO)C(=O)c2cccc(NC(=O)c3ccc(-c4nccs4)cc3)c2O[C@H]1CN(C)C(=O)NC1CCCCC1` belongs “inactive”; to `C[C@@H]1CCCCO[C@@H](CN(C)CC2CCCCC2)[C@H](C)CN([C@H](C)CO)C(=O)c2cc(NC(=O)Cc3ccccc3)ccc2O1`, “inactive”; to `C[C@@H]1CCCCO[C@H](CN(C)Cc2ccc(Cl)c(Cl)c2)[C@H](C)CN([C@@H](C)CO)C(=O)c2cc(NC(=O)Nc3ccc(F)cc3)ccc2O1`, “inactive”.
The result for `C[C@H]1CCCCO[C@H](CN(C)S(=O)(=O)c2cn(C)cn2)[C@@H](C)CN([C@@H](C)CO)C(=O)c2cc(NC(=O)Nc3ccc(C(F)(F)F)cc3)ccc2O1` reads “inactive”.
To `C[C@@H]1CCCCO[C@H](CN(C)S(C)(=O)=O)[C@H](C)CN([C@@H](C)CO)C(=O)c2cc(NC(=O)CCCN(C)C)ccc2O1` belongs “inactive”; to `C[C@H](CO)N1C[C@H](C)[C@@H](CN(C)C(=O)NC2CCCCC2)OCCCC[C@H](C)Oc2ccc(NS(=O)(=O)c3ccc(F)cc3)cc2C1=O`, “inactive”.
For `COC(=O)C[C@@H]1C(=O)NCCN1C(=O)NS(=O)(=O)c1ccc(C)cc1`, the cytotoxicity call was “inactive”.
The result for `C[C@@H]1CN([C@H](C)CO)C(=O)c2cc(NC(=O)Nc3ccc4c(c3)OCO4)ccc2O[C@H]1CN(C)Cc1ccc(-c2ccccc2)cc1` reads “active”; that for `O=C(C[C@H]1C[C@H]2c3cc(NS(=O)(=O)c4ccc(F)cc4)ccc3O[C@H]2[C@H](CO)O1)NCc1cccnc1`, “inactive”.
The result for `NC1(C#Cc2cncc(C(=O)N3CCOCC3)c2)CCCCC1` reads “inactive”; that for `C[C@@H]1CN([C@@H](C)CO)C(=O)c2cc(NC(=O)Nc3ccc(C(F)(F)F)cc3)ccc2O[C@@H]1CN(C)C(=O)Nc1cccc2ccccc12`, “inactive”; that for `C[C@H](CO)N1C[C@H](C)[C@H](CN(C)S(=O)(=O)c2ccccc2)Oc2ncc(C#Cc3cccc(F)c3)cc2C1=O`, “inactive”.
Turning to `Cc1[nH]c(=O)[nH]c(=O)c1S(=O)(=O)N1CCN(c2ccccc2)CC1`, the cytotoxicity call is “inactive”.
Regarding `C[C@H]1CN([C@@H](C)CO)C(=O)c2cc(NC(=O)Nc3ccc4c(c3)OCO4)ccc2O[C@@H]1CN(C)Cc1ccc(-c2ccccc2)cc1`, the cytotoxicity call is “active”.
As for `CCCCCCCCCCCCC[N+](C)(C)Cc1ccccc1.O.[Cl-]`, the cytotoxicity call was “active”.
To `COc1ccc(S(=O)(=O)Nc2ccc3c(c2)C(=O)N([C@@H](C)CO)C[C@@H](C)[C@@H](CN(C)C(=O)Nc2ccc4c(c2)OCO4)OCCCC[C@@H](C)O3)cc1` belongs “active”; to `COc1ccc(CN(C)C[C@@H]2Oc3ccc(NC(=O)Nc4ccc(C(F)(F)F)cc4)cc3CC(=O)N([C@H](C)CO)C[C@@H]2C)cc1`, “active”; to `C[C@@H]1CN([C@@H](C)CO)C(=O)c2cc(-c3ccc(C#N)cc3)cnc2O[C@H]1CN(C)C(=O)Nc1ccc(C(F)(F)F)cc1`, “inactive”.
Regarding `C[C@@H]1CN([C@@H](C)CO)C(=O)c2cc(NS(=O)(=O)c3ccc(Cl)cc3)ccc2O[C@@H]1CN(C)Cc1ccc(Cl)c(Cl)c1`, the cytotoxicity call is “active”.
To `C[C@@H]1CN([C@@H](C)CO)C(=O)Cc2cc(NS(=O)(=O)c3ccc(Cl)cc3)ccc2O[C@@H]1CN(C)Cc1ccc(Cl)c(Cl)c1` belongs “active”.
To `C[C@@H]1CN([C@@H](C)CO)C(=O)CCCn2nncc2CO[C@@H]1CN(C)C(=O)Nc1ccccc1C(F)(F)F` belongs “inactive”; to `Cc1ccc(S(=O)(=O)Nc2ccc3c(c2)C(=O)N([C@H](C)CO)C[C@H](C)[C@@H](CN(C)Cc2ccc(-c4ccccc4)cc2)O3)cc1`, “inactive”; to `COc1ccc(NC(=O)Nc2ccc3c(c2)C(=O)N([C@H](C)CO)C[C@H](C)[C@@H](CN(C)Cc2ccc(Oc4ccccc4)cc2)O3)cc1`, “active”.
The result for `C[C@@H]1CCCCO[C@H](CN(C)C(=O)C2CCCCC2)[C@H](C)CN([C@H](C)CO)C(=O)c2cc(NC(=O)c3ccccc3)ccc2O1` reads “inactive”.
With `C[C@H](CO)N1C[C@H](C)[C@@H](CN(C)Cc2ccc(O)cc2)OCc2ccccc2-c2c(n(C)c3ccccc23)C1=O`, the cytotoxicity call was “inactive”.
The result for `Cc1c(NC(C)C)c(=O)n(-c2ccccc2)n1C.Cl` reads “inactive”.
To `C[C@H]1CN([C@@H](C)CO)C(=O)c2cccc(NS(C)(=O)=O)c2O[C@H]1CN(C)S(=O)(=O)c1ccc(Cl)cc1` belongs “inactive”; to `Cc1noc(C)c1NC(=O)N(C)C[C@@H]1Oc2ccc(NC(=O)c3ccncc3)cc2CC(=O)N([C@H](C)CO)C[C@@H]1C`, “inactive”; to `CO[C@H]1CN(C(=O)c2ccnnc2)[C@H]2COC[C@@H]12`, “inactive”.
To `C[C@@H]1CN([C@@H](C)CO)C(=O)c2cc(NS(=O)(=O)c3cn(C)cn3)ccc2O[C@H]1CN(C)S(=O)(=O)c1cccs1` belongs “active”; to `NCC[C@H]1CC[C@H](NC(=O)Nc2ccc(F)cc2)[C@H](CO)O1`, “inactive”.
